# PubChem BioAssay AID434973 (Sanford-Burnham Center for Chemical Genomics, 2010)
# Screen size: about 330,000 compounds; about 4,900 (1.5%) were called active. Only a selection was taken, and actives are over-represented in it overall. Values without a mark were called inactive.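 How the source made its calls: active means inhibition above about 50% at the single test dose (limit read from the data); inactive means the rest.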
# Molecular target: Sentrin-specific protease 7 (Homo sapiens) (UniProt Q9BQF6)
# Assay: blockers of human SENP7 peptidase activity – biochemical, luminescence, uHTS, primary screen (AID 434973);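 further: plate controls were DMSO with enzyme for no effect and no enzyme buffer wells for full effect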
# Conditions: recombinant SENP7, Z-RLRGG-aminoluciferin luminescence, 40 min; at 5 µM; hits give high values
row,Structure (SMILES),inhibition
1,CCn1ccnc1CN(C)C(=O)c1cc(COc2ccc(Cl)cc2OC)on1,5.22%
2,CCC(C)Cn1c(O)cc2nn(-c3nc4ccccc4s3)c(=O)c-2c1C (centres undefined),8.83%
3,O=[N+]([O-])c1ccccc1N/N=C1\CCc2ccccc21,54% (active)
4,CCCCN(C(=O)C1CCC1)c1c(N)n(Cc2ccccc2)c(=O)[nH]c1=O,5.98%
5,CC1CCc2sc3nc(N4CCN(CCO)CC4)n4ncnc4c3c2C1 (centres undefined),-6.6%
6,Fc1ccccc1/C=N/Nc1cc(N2CCCCC2)ncn1,69.8% (active)
7,C/C(CC(=O)Nc1ccc(N(C)C)cc1)=N\NC(=O)c1ccccc1F,-1.56%
8,CCCn1c(CCNc2nc(-c3ccc(OC)cc3)cs2)nc2ccccc21,0.961%
9,O=C(CCN1CCCCC1)N=Nc1c(O)[nH]c2ccccc12,-5.94%
10,COc1ccc(-c2cn3ccsc3n2)cc1,58.5% (active)
11,CCCS(=O)(=O)N1CCCC(C(=O)NCCN2CCCCC2C)C1 (centres undefined),4.11%
12,O=C(Nc1ccc(C(=O)O)c(O)c1)c1ccccc1,85.1% (active)
13,O=C(NC1CCCC1)C(c1ccccn1)N(C(=O)c1csnn1)C1CCCC1 (centres undefined),4.87%
14,O=C1/C(=C/c2cccs2)CCc2ccccc21,97.7% (active)
15,[O-][N+]12CCCCC1CCCC2CO (centres undefined),5.46%
16,C/C(=N\Nc1ncc(Cl)cc1Cl)c1cccs1,47.2%
17,CC(C)CC(=O)N/C(N)=N/c1nc2ccccc2s1,33.4%
18,Cc1ccc(NC(=O)CSCC(=O)Nc2sccc2C#N)cc1,1.52%
19,CC1CCCC(NC(=O)c2cc(-c3ccncc3)nc3ccccc23)C1C (centres undefined),-16.1%
20,Cc1ccc(S(=O)(=O)CCC(=O)Nc2nnc(CC(C)C)s2)cc1,10.9%
21,O=C(COc1nc2ccccc2nc1N1CCOCC1)NCC(F)(F)F,-5.55%
22,O=C(Nc1ccc(Cl)cn1)c1cnn2cccnc12,27.2%
23,CCCCOc1ccc(-c2nnc(-c3ccco3)o2)cc1,80.5% (active)
24,CCCc1nc2ccccc2c(=O)n1/N=C/c1ccc(O)c(O)c1,-1.91%
25,Oc1ccccc1-c1cc(-c2ccc(Cl)cc2)n[nH]1,92% (active)
26,O=C(OCC(=O)N1CCCC1)c1ccco1,-6.82%
27,CN(C)C(=O)c1ccc(NC(=O)COC(=O)c2cc3c(s2)CCCCC3)cc1,-2.04%

row,Structure (SMILES),inhibition
1,O=c1oc2ccccc2cc1-c1cn(-c2ccccc2)c(=S)[nH]1,99.2% (active)
2,COc1ccc(N2CCN(C(=O)c3ccc4c(Cl)c5c(nc4c3)CCCC5)CC2)cc1,-4.91%
3,CCOc1ccc(NC(=O)CN(C)C(=O)c2cccc(S(=O)(=O)N3CCCC3)c2)cc1OCC,-6.73%
4,Cc1ccc(-n2ncc3c(Nc4cccc(C(=O)O)c4)ncnc32)cc1,92.6% (active)
5,O=C(CN1C(=O)NC2(CCCCCC2)C1=O)NCc1cccs1,3.72%
6,CCCCCCSc1ccc(-c2nc3ccc(Cl)cn3c2NCc2ccccc2)cc1,-2.53%
7,O=C(Nc1ccc2oc(-c3ccc4ccccc4c3)nc2c1)c1cccs1,-22.1%
8,COc1c(F)c(F)c(-c2csc(N)n2)c(F)c1F,-8.1%
9,CN(C)C(=O)Cn1c(=O)n(S(=O)(=O)c2ccccc2)c2ccccc21,2.64%
10,Cc1ccccc1C(=O)NC(=S)Nc1ccc(N2CCN(C(=O)c3ccccc3)CC2)cc1,-6.96%
11,COc1cc2c(cc1OC)C(C)N(S(=O)(=O)c1cnc(Cl)c(Cl)c1)CC2 (centres undefined),7.13%
12,Cc1ccc(C(=O)C(=S)N2CCOCC2)cc1,-2.91%
13,COc1ccc(OCC(=O)NCCc2ccc(S(N)(=O)=O)cc2)cc1,7.31%
14,S=c1[nH]nc(-c2cc(-c3ccsc3)n[nH]2)n1-c1ccccc1,4.56%
15,Cc1ccc(-c2nc(-c3ccncc3)no2)c(C)c1,42.5%
16,CC1=NN(C(N)=S)C(=O)C1N=Nc1cc(Cl)ccc1Cl (centres undefined),-5.66%
17,COCCN1CCn2c(nc3cc(NS(C)(=O)=O)ccc32)C1,3.45%
18,Cc1nonc1C(=O)N/N=C/c1ccc(O)cc1,98.8% (active)
19,CSc1nc(C)nc(C2CC2)c1C#N,-2.65%
20,O=C(CNC(=O)OCc1ccccc1)NC1CCCCNC1=O (centres undefined),4.12%
21,CC1=NNC(=O)C1CCC(=O)N/N=C(\C)c1ccc(Cl)cc1 (centres undefined),0.851%
22,CC(=O)Nc1cccc(C(=O)OCC(=O)c2ccc3c(c2)OCO3)c1,81.4% (active)
23,COc1ccccc1N1CCN(C(=O)C(=O)N/N=C/c2ccccc2F)CC1,-1.74%
24,Cc1ncc(CC(=O)n2cc(C(=O)c3cc(Cl)ccc3O)cn2)s1,0.896%
25,CC(C)Oc1ccc(Oc2ccc(C(F)(F)F)cn2)cc1,-3.04%
26,CC(C)C(=O)NCc1cc(-c2ccc(Cl)cc2)no1,5.4%
27,CCn1cc(C(=O)N[C@@H](C)C(=O)NCCO)c(=O)c2cc3c(cc21)OCO3,-6.11%
